SRC1 inh: human NCOA1 inhibition; HEK293 GAL4-SRC1 luciferase reporter, luminescence; inhibition, % at 3.6 µM; Q15788; hit rate 0.12% among 360,000; AID 588354;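 active = inhibition above the campaign mean plus 3 SD, with each screening campaign given its own cutoff, cut at about 60% in these data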;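 note: 0% = DMSO treated cells and 100% = gossypol at 36 µM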
COUP-TFII inh: NR2F2 (human) inhibition, primary screen. inhibition, % at 8.6 µM. HEK293T NGFI-A luciferase reporter, luminescence. AID 686940. hit rate 0.7% among 370,000. P24468;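 active = inhibition above a per-plate cutoff, mean inhibition of test wells between control levels plus 3 SD, cut at about 38% in these data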;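 note: cells cotransfected with COUP-TFII expression vector driving the NGFI-A reporter; 0% = median of COUP-TF2 test wells and 100% = reporter-only cells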
LRH-1 inv ag: inverse agonists of human LRH-1 (NR5A2); O00482; inhibition, % at 3.6 µM; HEK293T StAR-luciferase reporter, LRH-1 transfected, 24 h; hit rate 0.13% among 360,000; AID 602396;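 active = inhibition above the mean inhibition of all tested compounds plus 3 SD, cut at about 73% in these data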;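 note: 0% = DMSO wells and 100% = reporter-only cells lacking LRH-1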
NCOA3 inh: inhibitors of human steroid receptor coactivator 3 (SRC3). Q9Y6Q9. HEK293 GAL4-SRC3 luciferase reporter, luminescence. inhibition, % at 3.6 µM. hit rate 0.17% among 360,000. AID 588352;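 active = inhibition above a per-campaign cutoff, the mean of all compounds plus 3 SD, cut at about 60% in these data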;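 note: 0% = DMSO-treated cells and 100% = gossypol-treated cells at 36 µM; higher means less SRC3-driven luciferase light from the GAL4 reporter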
SRC2 inh: human SRC2 (NCOA2) inhibition; HEK293 GAL4-SRC2 luciferase reporter, luminescence; inhibition, % at 9 µM; hit rate 0.17% among 370,000; AID 651957;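 active = inhibition above the mean inhibition of all tested compounds plus 3 SD, set per campaign, cut at about 52% in these data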;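 note: 0% = DMSO treated cells and 100% = cells given Gossypol at 36 µM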
VP16 Luc counter: VP16 inhibition counter-screen for COUP-TFII; shares compounds with COUP-TFII inh; HEK293 Gal4-VP16 luciferase reporter, luminescence; inhibition, % at 8.5 µM; hit rate 25% among 2,500; in the data active = inhibition above about 13%
COUP-TFII conf: confirmation of human COUP-TFII (NR2F2) inhibitors; shares compounds with COUP-TFII inh; HEK293 NGFI-A luciferase reporter, luminescence; inhibition, % at 8.5 µM; hit rate 45% among 2,500; AID 687008;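 active = mean inhibition over three repeats above a set limit taken from the earlier primary screen, cut at about 38% in these data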;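 note: 100% = cells given the luciferase reporter alone without the COUP-TF2 vector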
Active calls of the source: *; . = not tested or not shown. In the library only some 0.81% were active in any assay of this set; here they are far more common.

SMILES | SRC1 inh | COUP-TFII inh | LRH-1 inv ag | NCOA3 inh | SRC2 inh | VP16 Luc counter | COUP-TFII conf
CC(C)(C)OC(=O)CC[C@@H](C(=O)NCCCCCCCCCCC(=O)N1CCN(C(=O)OC(C)(C)C)CC1)n1cc(CCCCCNC(=O)OC(C)(C)C)nn1 | -7 | 1 | 7 | 8 | -17 | . | .
COC(CNC(=S)Nc1ccc([N+](=O)[O-])cc1)OC | -24 | -11 | -11 | -9 | -42 | . | .
OC(C1=CC(=Cc2ccncc2)c2ccccc21)c1ccncc1 (centres undefined) | -14 | 37* | 20 | 12 | -7 | -6 | -14
C=CCSc1nnc(-c2cnn(-c3ccccc3)c2-n2cccc2)n1C | -2 | -7 | 14 | 14 | -4 | . | .
O=C(Nc1ccc(F)cc1)C1CCCN(S(=O)(=O)c2ccc3[nH]c(=O)ccc3c2)C1 (centres undefined) | 11 | 12 | 3 | 7 | -14 | . | .
Cn1cc([N+](=O)[O-])c(C(=O)Nc2cc(Oc3ccccc3)cc([N+](=O)[O-])c2)n1 | -25 | 1 | -23 | 11 | 9 | . | .
CCN(c1ccc(NC(=O)c2ccc(N3CCCC3=O)cc2)cc1)C(C)C | 4 | 49* | 24 | 23 | 27 | -9 | 18
O=C(Nc1ccc2c(c1)OCO2)c1ccc(Br)c(S(=O)(=O)N2CCCC2)c1 | -3 | 43* | -20 | 2 | 1 | -34 | -14
O=C(NCCCN1CCOCC1)C(=O)NCC1CCCO1 (centres undefined) | -22 | 4 | 4 | 4 | -20 | . | .
O=C(O)CCCc1nc(-c2ccccc2)no1 | 7 | 14 | 4 | -2 | -18 | . | .
O=C(c1ccccc1)N1CCN(C(=S)NCCc2ccccc2)CC1 | 5 | 6 | -2 | 10 | -46 | . | .
Cc1cc2c(NCCc3ccccc3)ncnc2s1 | -26 | 50* | -53 | -41 | 7 | -133 | 29
Nc1cc(=O)[nH]c(SCc2ccc(Cl)cc2Cl)n1 | 17 | 48* | 29 | 13 | -13 | 16* | 34
O=C(OC12CCCN(C1)/C(=C/c1ccncc1)C2)C1CCCCC1 (centres undefined) | . | 67* | . | . | 19 | 8 | 33
COc1ccc(Nc2ccnc3ccccc23)cc1 | 37 | 40* | 0 | 37 | 41 | -10 | 13
COc1cc(/C=C/C(=O)C2C(=O)C=C(C)OC2=O)cc(OC)c1O (centres undefined) | -29 | -1 | 3 | 9 | -12 | . | .
Cc1cc(C)n(CCNC(=O)c2cc(COc3ccc4ncccc4c3)on2)n1 | 2 | 23 | 19 | 12 | 25 | . | .
COc1ccc(C(=O)C2CCN(c3ncnc4sccc34)CC2)cc1 | . | 76* | . | . | . | 5 | 68*
Cc1ccc(-n2ncc3c(N4CCCC4)ncnc32)c(C)c1 | -51 | -39 | -84 | -41 | -95 | . | .
COC(=O)c1nn(-c2ccccc2)c(Cl)c1/C=N/O | 4 | -20 | 1 | 8 | -47 | . | .
Cc1cc(C)nc(SCC(=O)Nc2ccc(N3CCOCC3)c(Cl)c2)n1 | 8 | 42* | 59 | 8 | 8 | 18* | 40*
Cc1cccc(-n2ncc3c2CCCC3NC(=O)c2ccncc2)c1C (centres undefined) | 31 | 64* | 49 | 18 | 5 | 2 | 49*
Cc1ccc(S(=O)(=O)N2CCN(c3ncnc4sccc34)CC2)cc1C | 33 | 43* | 27 | 0 | 21 | -3 | 24
O=C(Cc1ccccc1[N+](=O)[O-])NCc1ccccc1Cl | -105 | -29 | -133 | -65 | -43 | . | .
Cc1nc(SCC(=O)N2CC(C)OC(C)C2)nc(C)c1C (centres undefined) | -4 | 8 | 6 | -3 | -14 | . | .
CCC(=O)Nc1ccc(NC(=S)NC(=O)c2oc3ccccc3c2C)cc1 | 11 | 4 | -4 | 0 | -4 | . | .
CCCCNC(=O)C1(C)CCN1C(=O)c1ccc2c(c1)C(C)(C)CCC2(C)C (centres undefined) | 1 | 20 | 16 | 3 | 28 | . | .
CCCCCCCCn1c(=O)c(C(=O)OC)c(N)c2ccccc21 | -6 | 8 | -6 | -2 | 4 | . | .
CNC(=O)c1cc(Oc2ccc(NC(=O)Nc3ccc(Cl)c(C(F)(F)F)c3)cc2)ccn1 | 32 | 72* | 43 | 40 | 65* | 15* | 48*
